Source: the supplement of paper PMC3334620
In all, about 33,000 sequences were measured (“E-score (-0.5 to 0.5)”: median about -0.054, highest 2% from about 0.39 on). What follows is part of a selection rich in the highest values, with near analogues and random picks from the rest.

Target: Ylr278c (UniProt Q05854)
Assay: PBM E-score (8-mer binding enrichment) (E-score (-0.5 to 0.5)); higher = stronger / more preferred TF binding
Conditions: protein concentration: 200 nM; construct: GST-DNA-binding domain
Outline: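 Bound GST-tagged yeast transcription factors, applied at about 100-200 nM to double-stranded universal all-10-mer Agilent arrays, were detected with fluorescent anti-GST. Scans were normalised with masliner. A modified Wilcoxon-Mann-Whitney statistic, the E-score, was assigned to each ungapped eight-base word pooled with its reverse complement by the Universal PBM Analysis Suite.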

Chain of UniProt Q05854 (Q05854 whole entry): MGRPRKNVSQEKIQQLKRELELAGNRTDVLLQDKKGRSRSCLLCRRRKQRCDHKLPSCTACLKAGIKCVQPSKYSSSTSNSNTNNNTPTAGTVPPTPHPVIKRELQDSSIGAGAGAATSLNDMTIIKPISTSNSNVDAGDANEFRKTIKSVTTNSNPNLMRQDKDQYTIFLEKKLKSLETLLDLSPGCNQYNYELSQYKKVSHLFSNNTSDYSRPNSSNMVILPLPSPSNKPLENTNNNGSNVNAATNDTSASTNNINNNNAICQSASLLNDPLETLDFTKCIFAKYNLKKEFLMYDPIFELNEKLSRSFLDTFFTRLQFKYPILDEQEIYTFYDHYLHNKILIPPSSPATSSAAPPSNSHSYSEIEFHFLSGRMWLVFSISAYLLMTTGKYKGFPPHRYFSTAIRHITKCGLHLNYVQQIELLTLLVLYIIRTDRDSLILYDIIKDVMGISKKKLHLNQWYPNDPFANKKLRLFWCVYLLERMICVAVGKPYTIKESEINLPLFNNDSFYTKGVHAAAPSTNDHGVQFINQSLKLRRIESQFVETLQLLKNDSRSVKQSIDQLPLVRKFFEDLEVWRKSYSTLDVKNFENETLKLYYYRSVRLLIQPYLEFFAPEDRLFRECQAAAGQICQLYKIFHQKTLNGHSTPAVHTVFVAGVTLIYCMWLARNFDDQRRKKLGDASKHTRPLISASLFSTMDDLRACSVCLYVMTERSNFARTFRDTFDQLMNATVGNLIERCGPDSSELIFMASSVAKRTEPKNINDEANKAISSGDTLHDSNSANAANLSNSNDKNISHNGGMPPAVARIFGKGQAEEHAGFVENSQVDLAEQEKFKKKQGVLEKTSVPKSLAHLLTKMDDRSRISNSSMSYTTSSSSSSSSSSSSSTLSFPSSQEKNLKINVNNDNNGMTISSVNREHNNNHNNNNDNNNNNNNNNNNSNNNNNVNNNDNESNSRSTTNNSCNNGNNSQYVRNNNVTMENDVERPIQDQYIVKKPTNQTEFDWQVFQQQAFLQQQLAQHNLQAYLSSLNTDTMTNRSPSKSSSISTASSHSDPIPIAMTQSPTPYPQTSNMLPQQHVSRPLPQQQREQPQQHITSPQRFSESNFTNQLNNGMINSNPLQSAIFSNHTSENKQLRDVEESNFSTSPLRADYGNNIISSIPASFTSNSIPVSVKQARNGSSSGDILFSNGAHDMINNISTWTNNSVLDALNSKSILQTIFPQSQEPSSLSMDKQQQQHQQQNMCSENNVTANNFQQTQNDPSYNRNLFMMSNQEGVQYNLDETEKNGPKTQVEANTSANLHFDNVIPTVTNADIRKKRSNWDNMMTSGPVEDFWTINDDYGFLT

Sequence | PBM E-score
CCCCGAGC | 0.219
ACTCCGGA | 0.494
ATCCGATG | 0.323
ACAATGGT | -0.255
AAATTCCG | 0.471
AGTTCCTG | -0.0874
TACGGCAA | 0.129
ACTGTCAG | -0.147
ACCTTGTC | -0.192
ATGTCGGC | 0.0736
CGCGCAAG | 0.0504
ACCTCATA | -0.101
AAAAGTCC | 0.371
CCTCCGAC | 0.405
ACCTCCGA | 0.454
AGTCCGCA | 0.372
ATGTTCCG | 0.429
CCAGACGA | -0.149
CATGCGGA | 0.317
GAGGAGCC | -0.0931
ACTCCGAT | 0.484
ACTCCCAA | 0.0108
CTGAAAAG | -0.131
ACCGGTAT | 0.277
ACCGCGGG | 0.299

Sequence | PBM E-score
CCACATCC | 0.0271
AATATCGG | 0.395
AGGCCCCT | -0.194
TCCGAAGA | 0.433
AATTCCGT | 0.441
AAACCTCC | 0.147
ACCGGAGC | 0.448
ACGTAGAC | -0.244
CCCTCGGA | 0.394
AACTCTTC | -0.204
CGAGTTAC | -0.00574
GTCCGAAC | 0.401
CCACCGAC | 0.0976
AGTCGGAC | 0.366
CCCGGAAA | 0.429
GGGCTCAA | -0.00819
GCCCGATA | 0.0679
AATTTCTC | 0.121
CCAGCCTC | -0.302
TCGGATAA | 0.403
CCGGAAAG | 0.319
GCTCCCGA | 0.0641
ACGCCCCG | 0.229
ATGCTCCA | -0.0254
AGTCGGAA | 0.408

Sequence | PBM E-score
ATCCGGGC | 0.406
GGCACTAC | -0.0733
CCGGAGTC | 0.451
GAAACTCA | -0.0472
AACGGACA | 0.321
ACCAGTAA | 0.00819
CGGATATC | 0.366
AAGGCACA | -0.231
CCGCCCGC | 0.349
GGATCGGA | 0.438
CGGCCCCC | 0.173
AGGGTTAG | -0.249
AGGAATCA | -0.0846
AACTCCCT | -0.072
AGGCGGCG | 0.193
ATTTTCCC | 0.063
CAATCCGG | 0.393
GGATGCCA | -0.277
GGGCGAAC | 0.0496
AGGAGGAG | -0.212
CACTACGG | 0.201
CGCGGAGA | 0.428
TGCGGACA | 0.356
AGAAGGAT | -0.269
TCGGAGAA | 0.465

Sequence | PBM E-score
CCCACGGA | 0.359
AGCCGGCA | 0.33
GTTTCGAA | -0.0713
GCGGTGTA | 0.132
CGTCGGAC | 0.397
ATCCCCGG | 0.425
CGCCGGGA | 0.412
ACTCTGTA | -0.175
ACGGAGAA | 0.434
ATGCTCCG | 0.425
ACACCCCC | -0.133
GCTCGGAA | 0.338
TAGTTTCA | -0.0254
AACGGTCT | -0.0855
CATAGCCA | -0.115
GTCCGTGA | 0.278
ACCTCATG | -0.349
TACCCGGA | 0.395
AAGTTACT | 0.0192
ATAGGACA | -0.311
GGGATCCC | 0.325
ACAGGAGC | -0.0789
ACCGGACC | 0.384
ATAACCTA | -0.148
CGCCAGAC | -0.153

Sequence | PBM E-score
GTCCGTCA | 0.289
AAGGAGAT | 0.0883
CCGTCGGA | 0.415
CACTCCAC | -0.139
GATCCTGC | -0.00417
GTTCCGTA | 0.264
AATATCCG | 0.423
ATTTTCCG | 0.421
ACGCTCTA | -0.183
CATCGGAC | 0.424
ATGGCTAC | -0.185
ATCGGATG | 0.329
CCGGGATC | 0.411
ACTTCAGA | -0.0177
GGAGAATA | 0.189
GTACCGCA | 0.164
CATCCGCC | 0.309
CGGAGCGC | 0.391
AGCGGAAC | 0.333
ATCCCCTG | -0.16
CGCGGACA | 0.345
CCGGAATA | 0.434
ATATCGGG | 0.313
GCCGCGGC | 0.406
ACCTAAGC | 0.0293

Sequence | PBM E-score
AATTAGCC | 0.0197
CGGAGGTA | 0.426
CCTCCGAG | 0.426
AGAGATAG | -0.0754
AGTATCTG | -0.207
GACTGGAA | -0.161
CAACCGGG | 0.215
AAGCAAAT | -0.19
CACCGGCA | 0.328
ATTCCGCA | 0.356
CTTCGGGC | 0.0457
CCCTCTAG | -0.311
CCTCCGCG | 0.416
ATGAGCCG | -0.00632
ATGGATCG | 0.166
GCGGAACC | 0.254
CAACAAAG | -0.189
AAGCTGCC | -0.234
TAAGTGAA | -0.072
ACCGCGGC | 0.305
ACCGCTAG | -0.19
TAGCATAA | -0.111
GAATCCGA | 0.368
CGAATGTC | 0.101
CGTCCACC | -0.00012

Sequence | PBM E-score
ATACCTTC | 0.0292
GCGCGGAC | 0.294
ATCCGCAG | 0.259
AGTCCGTG | 0.343
CACGGAGA | 0.429
AGGGGTTA | -0.171
CTCCGGCA | 0.469
CGGAATAA | 0.433
AATCCGAG | 0.288
TCACGGAA | 0.324
GTACCGGA | 0.415
ACTCAAAG | -0.129
GCGCAGCC | 0.0388
AGGCTGCA | -0.242
AAGGAGTC | -0.127
CAGCTCCC | -0.153
CCGGGGCA | 0.293
ATCGGTCC | 0.325
TCGATGAA | -0.11
GATCTCAC | 0.0769
ACGGCCCC | -0.034
CCCCTTAG | 0.0521
CGGACCCC | 0.365
CTCTTCTC | -0.106
CCAGAGCG | -0.00204

Sequence | PBM E-score
GATCTAAA | 0.0142
CGACGCAA | 0.114
GACCCCGA | 0.336
GCCCGGAA | 0.423
CCCGAGGA | 0.061
CTAGTTCC | 0.0969
TAGTCCGA | 0.415
GGGGGCCA | -0.0264
GCGCCGAA | 0.302
GTGGCCCA | -0.196
CGGACCGC | 0.392
CACCTCCC | -0.129
AAGGAGCA | -0.0618
TACCCGAA | 0.0727
CGTAGAAC | -0.0134
GACAGGGC | -0.0701
GATCGGGC | 0.184
GCCGAGGA | 0.197
CCATCGGG | 0.259
CCCATAGG | -0.0984
ACCGGCGG | 0.402
CGCTTTCC | 0.143
AAAGCCGT | 0.137
CTATCGTA | -0.18
TACGAGTA | -0.0577

Sequence | PBM E-score
CACGCTCC | 0.129
CGCTCGGA | 0.408
AGGAGCCG | -0.0181
AACGGAAC | 0.322
CCGCCGGC | 0.41
ATGGAGTA | 0.0152
GGCCGCAC | 0.23
CTCCCGGA | 0.398
CATCGGGC | 0.211
AGGGTGCC | -0.211
AAGCTCCG | 0.477
CTATAAAG | 0.0306
CCTCCTGC | -0.182
CACGGACA | 0.317
CAGGGGAC | -0.151
AGGAAGTC | -0.156
AATATTGT | 0.0529
ACTTTGCT | -0.141
CTTTCGTA | -0.173
GGCCGAGA | 0.272
CCACCGGA | 0.455
CGAACTCC | 0.39
